# Experimental data taken from publication PMC7862700, “An all-to-all approach to the identification of sequence-specific readers for epigenetic DNA modifications on cytosine”.
# How the values were obtained:
# Test in all cases: DAPPL (digital affinity profiling via proximity ligation, sequencing); 10 mM Tris-HCl pH 7.5, 50 mM NaCl, 1 mM DTT, 4% glycerol, room temperature, 30 min; GST-TFs on glutathione beads, 16-mer random dsDNA library, 0.1% formaldehyde crosslink after washing; high values mean tight binding
# [1] = target: T1, FEV (Homo sapiens, UniProt Q99581 1-238); details: protein: recombinant; tags: N-terminal GST; dsDNA, one strand shown
# T1 sequence: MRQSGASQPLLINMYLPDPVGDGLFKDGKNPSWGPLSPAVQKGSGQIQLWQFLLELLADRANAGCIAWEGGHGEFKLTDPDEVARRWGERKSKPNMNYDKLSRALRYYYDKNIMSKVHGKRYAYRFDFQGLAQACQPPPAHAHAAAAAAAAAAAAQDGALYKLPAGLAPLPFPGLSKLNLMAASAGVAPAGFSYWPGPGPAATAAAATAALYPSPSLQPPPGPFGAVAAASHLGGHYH
# In short: (§1)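 Pools of DNA-barcoded human transcription factors, expressed in yeast as GST fusions on glutathione beads and combined with a tag-only sample, were incubated with 200 nmole of a 16-mer random double-stranded DNA library. Incubation took 30 min at room temperature in Tris/NaCl/DTT/glycerol buffer and was followed by washing, 0.1% formaldehyde crosslinking, proximity ligation (BsaI/T4 ligase, 1 h, 37 °C), PCR amplification and sequencing on an Illumina NextSeq500. Binding signal is the ratio of a hexamer's read frequency for a factor to its frequency for the tag-only sample.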
# [2] = target: ETV5 (Homo sapiens, UniProt P41161 1-510); details: protein: recombinant; tags: N-terminal GST; dsDNA, one strand shown
# In short: as §1
# [3] = target: HSF1 (Homo sapiens, UniProt Q00613 1-529); details: protein: recombinant; tags: N-terminal GST; chain copies: 3; dsDNA, one strand shown
# In short: as §1
# [4] = target: T2, SPIC (Homo sapiens, UniProt Q8N5J4 1-248); details: protein: recombinant; tags: N-terminal GST; dsDNA, one strand shown
# T2 sequence: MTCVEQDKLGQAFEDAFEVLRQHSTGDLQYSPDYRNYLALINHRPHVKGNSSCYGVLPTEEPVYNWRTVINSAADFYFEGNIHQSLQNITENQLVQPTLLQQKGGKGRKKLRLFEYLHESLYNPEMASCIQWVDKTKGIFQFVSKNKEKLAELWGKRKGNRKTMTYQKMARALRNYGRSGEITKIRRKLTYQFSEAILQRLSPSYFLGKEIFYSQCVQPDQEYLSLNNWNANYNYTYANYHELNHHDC
# In short: as §1
# [5] = target: ELF4 (Homo sapiens, UniProt Q99607 1-663); details: protein: recombinant; tags: N-terminal GST; dsDNA, one strand shown
# In short: as §1
# [6] = target: T3, ELK4 (Homo sapiens, UniProt P28324-2 1-405); details: protein: recombinant; tags: N-terminal GST; dsDNA, one strand shown
# T3 sequence: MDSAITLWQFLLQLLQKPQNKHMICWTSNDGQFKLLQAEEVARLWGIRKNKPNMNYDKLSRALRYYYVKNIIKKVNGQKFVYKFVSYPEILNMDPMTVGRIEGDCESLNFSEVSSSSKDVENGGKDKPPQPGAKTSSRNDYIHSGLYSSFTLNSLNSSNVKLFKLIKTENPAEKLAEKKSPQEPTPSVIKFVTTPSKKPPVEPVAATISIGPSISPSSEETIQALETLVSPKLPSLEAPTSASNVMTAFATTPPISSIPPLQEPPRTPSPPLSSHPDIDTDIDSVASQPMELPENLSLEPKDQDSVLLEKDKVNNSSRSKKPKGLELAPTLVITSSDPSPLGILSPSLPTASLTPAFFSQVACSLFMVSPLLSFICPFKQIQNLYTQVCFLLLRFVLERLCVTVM
# In short: as §1
# [7] = target: T4, ETV2 (Homo sapiens, UniProt O00321 1-342); details: protein: recombinant; tags: N-terminal GST; dsDNA, one strand shown
# T4 sequence: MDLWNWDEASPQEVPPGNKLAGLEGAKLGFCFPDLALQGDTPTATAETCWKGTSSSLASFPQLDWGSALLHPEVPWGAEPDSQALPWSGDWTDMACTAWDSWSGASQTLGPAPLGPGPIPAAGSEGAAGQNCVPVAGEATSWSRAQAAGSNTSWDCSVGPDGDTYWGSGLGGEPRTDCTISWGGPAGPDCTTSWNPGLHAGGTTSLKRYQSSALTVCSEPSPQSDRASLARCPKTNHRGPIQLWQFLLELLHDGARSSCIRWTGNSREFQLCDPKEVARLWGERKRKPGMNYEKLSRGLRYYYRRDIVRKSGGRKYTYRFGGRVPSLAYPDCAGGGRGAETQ
# In short: as §1
# [8] = target: T5, ELF3 (Homo sapiens, UniProt P78545 1-371); details: protein: recombinant; tags: N-terminal GST; dsDNA, one strand shown
# T5 sequence: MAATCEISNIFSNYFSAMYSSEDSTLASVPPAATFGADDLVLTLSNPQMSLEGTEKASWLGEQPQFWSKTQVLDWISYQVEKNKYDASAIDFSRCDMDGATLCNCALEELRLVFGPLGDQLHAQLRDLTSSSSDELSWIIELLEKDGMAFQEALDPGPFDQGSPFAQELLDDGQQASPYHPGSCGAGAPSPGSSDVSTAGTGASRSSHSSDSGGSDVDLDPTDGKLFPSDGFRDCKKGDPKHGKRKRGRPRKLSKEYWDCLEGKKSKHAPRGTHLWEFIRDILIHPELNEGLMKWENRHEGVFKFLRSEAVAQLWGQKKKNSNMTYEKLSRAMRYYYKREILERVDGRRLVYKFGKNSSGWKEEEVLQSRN
# In short: as §1
# [9] = target: CRX (Homo sapiens, UniProt O43186 1-299); details: protein: recombinant; tags: N-terminal GST; dsDNA, one strand shown
# In short: as §1
# [10] = target: ETV1 (Homo sapiens, UniProt P50549 1-477); details: protein: recombinant; tags: N-terminal GST; dsDNA, one strand shown
# In short: as §1
# [11] = target: T6, ERF (Homo sapiens, UniProt P50548 1-548); details: protein: recombinant; tags: N-terminal GST; dsDNA, one strand shown
# T6 sequence: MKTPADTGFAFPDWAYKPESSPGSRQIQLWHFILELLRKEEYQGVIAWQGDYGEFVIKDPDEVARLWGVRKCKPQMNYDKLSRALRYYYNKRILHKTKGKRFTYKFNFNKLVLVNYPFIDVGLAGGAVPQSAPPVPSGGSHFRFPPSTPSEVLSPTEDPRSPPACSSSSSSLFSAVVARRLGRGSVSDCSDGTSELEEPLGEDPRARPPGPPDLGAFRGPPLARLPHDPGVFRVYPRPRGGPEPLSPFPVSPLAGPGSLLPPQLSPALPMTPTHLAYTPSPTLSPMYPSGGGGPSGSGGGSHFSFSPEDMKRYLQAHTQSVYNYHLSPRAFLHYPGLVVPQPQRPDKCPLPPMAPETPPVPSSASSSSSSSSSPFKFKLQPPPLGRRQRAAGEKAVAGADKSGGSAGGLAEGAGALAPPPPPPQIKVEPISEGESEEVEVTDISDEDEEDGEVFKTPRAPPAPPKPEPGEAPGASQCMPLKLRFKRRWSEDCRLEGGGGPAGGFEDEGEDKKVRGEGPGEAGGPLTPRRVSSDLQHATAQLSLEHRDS
# In short: as §1
# [12] = target: T7, ETV3L (Homo sapiens, UniProt Q6ZN32 1-361); details: protein: recombinant; tags: N-terminal GST; dsDNA, one strand shown
# T7 sequence: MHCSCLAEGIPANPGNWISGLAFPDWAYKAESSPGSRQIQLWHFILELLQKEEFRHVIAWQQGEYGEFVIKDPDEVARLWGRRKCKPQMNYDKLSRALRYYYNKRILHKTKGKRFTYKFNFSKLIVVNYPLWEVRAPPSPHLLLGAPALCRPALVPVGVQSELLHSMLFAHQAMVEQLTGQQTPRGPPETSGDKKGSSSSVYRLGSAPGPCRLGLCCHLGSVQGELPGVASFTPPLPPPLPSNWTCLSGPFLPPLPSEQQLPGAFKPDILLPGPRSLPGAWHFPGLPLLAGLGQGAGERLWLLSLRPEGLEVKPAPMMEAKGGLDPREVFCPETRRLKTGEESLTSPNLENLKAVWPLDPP
# In short: as §1
# [13] = target: T8, ETS2 (Homo sapiens, UniProt P15036 1-469); details: protein: recombinant; tags: N-terminal GST; dsDNA, one strand shown
# T8 sequence: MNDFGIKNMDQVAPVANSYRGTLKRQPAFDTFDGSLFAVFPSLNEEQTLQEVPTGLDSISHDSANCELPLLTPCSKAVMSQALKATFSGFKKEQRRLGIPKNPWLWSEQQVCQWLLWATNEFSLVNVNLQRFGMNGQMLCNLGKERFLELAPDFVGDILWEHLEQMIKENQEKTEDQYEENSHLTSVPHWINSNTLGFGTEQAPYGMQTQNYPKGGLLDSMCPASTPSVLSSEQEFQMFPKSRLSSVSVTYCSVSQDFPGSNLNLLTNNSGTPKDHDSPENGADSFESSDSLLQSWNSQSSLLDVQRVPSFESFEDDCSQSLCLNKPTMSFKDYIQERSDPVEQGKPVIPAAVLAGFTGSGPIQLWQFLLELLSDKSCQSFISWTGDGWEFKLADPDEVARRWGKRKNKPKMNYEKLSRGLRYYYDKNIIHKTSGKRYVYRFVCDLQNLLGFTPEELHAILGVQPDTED
# In short: as §1
# [14] = target: T9, SPDEF (Homo sapiens, UniProt O95238 1-335); details: protein: recombinant; tags: N-terminal GST; dsDNA, one strand shown
# T9 sequence: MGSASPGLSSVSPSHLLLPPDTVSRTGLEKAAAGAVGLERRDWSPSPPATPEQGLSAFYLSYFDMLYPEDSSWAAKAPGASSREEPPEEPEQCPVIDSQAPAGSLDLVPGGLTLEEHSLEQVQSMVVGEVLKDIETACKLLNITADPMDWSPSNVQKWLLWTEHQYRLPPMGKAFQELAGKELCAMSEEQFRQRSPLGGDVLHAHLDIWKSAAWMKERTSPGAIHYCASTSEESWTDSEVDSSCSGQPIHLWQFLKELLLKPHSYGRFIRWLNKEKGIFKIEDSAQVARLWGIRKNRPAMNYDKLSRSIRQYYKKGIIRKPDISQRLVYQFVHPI
# In short: as §1
# [15] = target: T10, ETV7 (Homo sapiens, UniProt Q9Y603 1-341); details: protein: recombinant; tags: N-terminal GST; dsDNA, one strand shown
# T10 sequence: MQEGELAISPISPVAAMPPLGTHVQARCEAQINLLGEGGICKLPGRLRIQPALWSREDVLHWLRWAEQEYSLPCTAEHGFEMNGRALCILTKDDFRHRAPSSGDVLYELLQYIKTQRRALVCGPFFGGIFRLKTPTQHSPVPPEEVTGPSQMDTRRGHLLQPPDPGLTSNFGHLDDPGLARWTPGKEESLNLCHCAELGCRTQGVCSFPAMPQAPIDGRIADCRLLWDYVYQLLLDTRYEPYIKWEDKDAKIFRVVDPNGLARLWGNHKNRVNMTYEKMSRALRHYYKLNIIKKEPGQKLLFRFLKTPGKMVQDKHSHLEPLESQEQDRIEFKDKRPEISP
# In short: as §1
# [16] = target: T11, ELF5 (Homo sapiens, UniProt Q9UKW6-2 1-255); details: protein: recombinant; tags: N-terminal GST; dsDNA, one strand shown
# T11 sequence: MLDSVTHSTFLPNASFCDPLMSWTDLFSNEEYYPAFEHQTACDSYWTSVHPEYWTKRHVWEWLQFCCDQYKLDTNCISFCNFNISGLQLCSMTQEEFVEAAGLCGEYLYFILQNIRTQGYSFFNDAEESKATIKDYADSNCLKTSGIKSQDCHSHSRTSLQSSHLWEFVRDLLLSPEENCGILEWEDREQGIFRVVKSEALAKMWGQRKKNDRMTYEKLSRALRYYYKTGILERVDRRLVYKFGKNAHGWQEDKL
# In short: as §1
# [17] = target: T12, ETV3 (Homo sapiens, UniProt P41162-2 1-143); details: protein: recombinant; tags: N-terminal GST; dsDNA, one strand shown
# T12 sequence: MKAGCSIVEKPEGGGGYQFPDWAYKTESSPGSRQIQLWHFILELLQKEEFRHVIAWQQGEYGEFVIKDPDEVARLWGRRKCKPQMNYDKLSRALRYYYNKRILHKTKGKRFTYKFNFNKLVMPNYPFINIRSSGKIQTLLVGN
# In short: as §1
# [18] = target: ETV6 (Homo sapiens, UniProt P41212 1-452); details: protein: recombinant; tags: N-terminal GST; dsDNA, one strand shown
# In short: as §1
# Sequence of CRX (O43186 whole entry): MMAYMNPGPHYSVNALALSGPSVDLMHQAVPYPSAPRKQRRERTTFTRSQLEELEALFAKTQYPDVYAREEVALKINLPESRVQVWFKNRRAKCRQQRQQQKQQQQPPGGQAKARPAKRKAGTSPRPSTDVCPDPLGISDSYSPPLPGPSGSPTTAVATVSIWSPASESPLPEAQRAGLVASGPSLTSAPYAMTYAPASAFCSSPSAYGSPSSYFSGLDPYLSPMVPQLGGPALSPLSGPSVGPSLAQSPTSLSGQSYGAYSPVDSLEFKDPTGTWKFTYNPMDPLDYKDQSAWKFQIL
# Sequence of ETV1 (P50549 whole entry): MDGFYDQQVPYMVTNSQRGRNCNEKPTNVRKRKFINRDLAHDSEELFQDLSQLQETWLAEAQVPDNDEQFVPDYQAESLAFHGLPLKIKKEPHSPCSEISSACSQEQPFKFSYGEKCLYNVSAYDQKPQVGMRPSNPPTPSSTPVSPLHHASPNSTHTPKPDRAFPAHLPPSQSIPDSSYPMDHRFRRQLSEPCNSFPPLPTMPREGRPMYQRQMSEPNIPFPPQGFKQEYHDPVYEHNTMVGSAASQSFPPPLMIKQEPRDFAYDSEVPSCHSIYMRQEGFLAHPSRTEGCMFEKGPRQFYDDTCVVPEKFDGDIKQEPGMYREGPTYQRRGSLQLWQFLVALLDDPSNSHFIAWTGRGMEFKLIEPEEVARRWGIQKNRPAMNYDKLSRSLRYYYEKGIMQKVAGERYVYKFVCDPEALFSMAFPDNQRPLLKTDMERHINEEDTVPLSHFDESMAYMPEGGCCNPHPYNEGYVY
# Sequence of ETV5 (P41161 whole entry): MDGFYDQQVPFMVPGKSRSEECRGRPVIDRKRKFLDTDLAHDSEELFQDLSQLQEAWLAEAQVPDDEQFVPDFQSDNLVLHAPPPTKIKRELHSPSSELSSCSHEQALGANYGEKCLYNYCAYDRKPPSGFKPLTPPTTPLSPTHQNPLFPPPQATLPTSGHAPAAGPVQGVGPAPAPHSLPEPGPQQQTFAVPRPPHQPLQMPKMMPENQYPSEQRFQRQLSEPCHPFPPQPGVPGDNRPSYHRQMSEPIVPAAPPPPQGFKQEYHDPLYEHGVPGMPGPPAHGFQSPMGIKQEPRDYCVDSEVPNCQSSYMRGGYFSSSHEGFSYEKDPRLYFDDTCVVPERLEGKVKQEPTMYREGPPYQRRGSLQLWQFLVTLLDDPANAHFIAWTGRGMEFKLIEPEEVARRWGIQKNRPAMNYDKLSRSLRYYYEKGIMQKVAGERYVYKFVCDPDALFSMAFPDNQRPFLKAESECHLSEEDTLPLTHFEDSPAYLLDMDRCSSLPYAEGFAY
# Sequence of HSF1 (Q00613 whole entry): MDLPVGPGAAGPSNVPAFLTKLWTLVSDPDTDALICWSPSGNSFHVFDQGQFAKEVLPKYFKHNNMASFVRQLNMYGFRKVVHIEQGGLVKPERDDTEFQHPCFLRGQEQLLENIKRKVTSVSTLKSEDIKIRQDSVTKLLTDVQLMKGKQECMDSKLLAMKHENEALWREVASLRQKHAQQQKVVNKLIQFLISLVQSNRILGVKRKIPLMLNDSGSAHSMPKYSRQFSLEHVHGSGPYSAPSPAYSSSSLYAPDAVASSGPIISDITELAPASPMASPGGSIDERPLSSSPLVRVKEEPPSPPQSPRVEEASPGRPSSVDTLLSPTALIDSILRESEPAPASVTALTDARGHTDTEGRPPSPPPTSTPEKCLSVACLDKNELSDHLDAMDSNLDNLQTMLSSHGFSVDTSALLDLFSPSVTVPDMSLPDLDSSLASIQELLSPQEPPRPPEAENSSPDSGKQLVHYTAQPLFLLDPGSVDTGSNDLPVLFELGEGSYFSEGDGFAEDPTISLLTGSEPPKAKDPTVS
# Sequence of ELF4 (Q99607 whole entry): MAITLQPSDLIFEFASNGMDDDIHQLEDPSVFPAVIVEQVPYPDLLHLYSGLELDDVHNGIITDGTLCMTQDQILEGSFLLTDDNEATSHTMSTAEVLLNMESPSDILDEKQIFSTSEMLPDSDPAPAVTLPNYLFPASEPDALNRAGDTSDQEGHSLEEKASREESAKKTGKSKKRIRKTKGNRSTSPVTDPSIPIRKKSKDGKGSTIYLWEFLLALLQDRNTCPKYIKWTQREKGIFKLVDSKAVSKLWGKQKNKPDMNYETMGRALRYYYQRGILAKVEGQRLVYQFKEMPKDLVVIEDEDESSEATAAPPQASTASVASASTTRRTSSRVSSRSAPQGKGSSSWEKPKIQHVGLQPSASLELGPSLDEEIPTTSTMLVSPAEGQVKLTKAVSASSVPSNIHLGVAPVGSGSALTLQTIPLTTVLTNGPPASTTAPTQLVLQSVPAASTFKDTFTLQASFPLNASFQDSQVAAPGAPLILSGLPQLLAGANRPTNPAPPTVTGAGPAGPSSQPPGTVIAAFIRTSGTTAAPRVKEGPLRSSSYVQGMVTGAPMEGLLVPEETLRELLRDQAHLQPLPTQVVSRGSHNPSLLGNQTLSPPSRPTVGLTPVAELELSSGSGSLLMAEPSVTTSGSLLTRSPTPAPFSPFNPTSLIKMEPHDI
# Sequence of ETV6 (P41212 whole entry): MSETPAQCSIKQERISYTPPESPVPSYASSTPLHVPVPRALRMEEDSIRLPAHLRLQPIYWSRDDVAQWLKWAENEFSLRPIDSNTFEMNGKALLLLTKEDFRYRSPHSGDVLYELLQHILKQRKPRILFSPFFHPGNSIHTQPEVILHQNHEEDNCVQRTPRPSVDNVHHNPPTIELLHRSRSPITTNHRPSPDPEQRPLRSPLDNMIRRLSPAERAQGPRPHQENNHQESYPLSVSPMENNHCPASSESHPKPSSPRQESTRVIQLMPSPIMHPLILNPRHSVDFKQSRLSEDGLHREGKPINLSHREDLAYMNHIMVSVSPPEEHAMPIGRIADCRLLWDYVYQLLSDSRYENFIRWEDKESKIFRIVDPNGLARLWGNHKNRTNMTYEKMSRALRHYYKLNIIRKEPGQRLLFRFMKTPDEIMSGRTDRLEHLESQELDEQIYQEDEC
sequence,measurement,setting,value
CTTTAT,binding signal,[1],"1.17 fold enrichment (6-mer frequency, TF over GST control)"
same,binding signal,[2],"1.21 fold enrichment (6-mer frequency, TF over GST control)"
same,binding signal,[3],"1.23 fold enrichment (6-mer frequency, TF over GST control)"
same,binding signal,[4],"1.21 fold enrichment (6-mer frequency, TF over GST control)"
same,binding signal,[5],"1.19 fold enrichment (6-mer frequency, TF over GST control)"
same,binding signal,[6],"1.29 fold enrichment (6-mer frequency, TF over GST control)"
same,binding signal,[7],"1.29 fold enrichment (6-mer frequency, TF over GST control)"
same,binding signal,[8],"1.21 fold enrichment (6-mer frequency, TF over GST control)"
same,binding signal,[9],"1.65 fold enrichment (6-mer frequency, TF over GST control)"
same,binding signal,[10],"1.22 fold enrichment (6-mer frequency, TF over GST control)"
same,binding signal,[11],"1.08 fold enrichment (6-mer frequency, TF over GST control)"
same,binding signal,[12],"1.22 fold enrichment (6-mer frequency, TF over GST control)"
same,binding signal,[13],"1.29 fold enrichment (6-mer frequency, TF over GST control)"
same,binding signal,[14],"1.14 fold enrichment (6-mer frequency, TF over GST control)"
same,binding signal,[15],"1.31 fold enrichment (6-mer frequency, TF over GST control)"
same,binding signal,[16],"1.13 fold enrichment (6-mer frequency, TF over GST control)"
same,binding signal,[17],"1.19 fold enrichment (6-mer frequency, TF over GST control)"
same,binding signal,[18],"1.23 fold enrichment (6-mer frequency, TF over GST control)"
